Compounds without any hit were thinned out: in the full panel of roughly 83,000, 20% have a hit.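 Testing used 96-well plates and a 48-hour single-concentration exposure. Example: -40 means 40% of the starting cells died.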 Values without a mark were called inactive. Activity calls are given as the source filed them. How the source made its calls: active means growth percent below 10; inactive means the rest.

One test relates to UO-31 renal. Kind of test: NCI-60 one-dose screen, 48 h (100 = growth as untreated, 0 = no growth, -100 = all killed). The conditions noted are these: 10 µM unless noted.
In the case of `CC(=O)C1=C(O)C=C2Oc3c(C(=O)/C=C/c4ccccc4)c(O)c(C)c(O)c3[C@]2(C)C1=O`, the growth was 30.7%.

Consider `Cn1c(=O)c2c(ncn2CC[N+](C)(C)C)n(C)c1=O`, for which the growth is 91.7%.

With `OC(c1cc(-c2ccccc2)nc2ccc(Cl)cc12)C1CCCCN1` (stereo unspecified), the growth was 20.5%.

A further test concerns TK-10 renal. The description is as above. The conditions noted are these: 10 µM unless noted.
`CC[n+]1ccc2c(c1)C(=O)c1nccc3c1c-2nc1ccccc13`: the growth was 18.7%.

As for `COc1ccc(-c2csc(NC(=O)CN3CCN(c4cc5c(cc4F)c(=O)c(C(=O)O)cn5C4CC4)CC3)n2)cc1`, the growth is 18%.

`O=C1c2cc3c(cc2-c2c1c1cc(F)c(F)cc1c(=O)n2C[C@H](O)CO)OCO3`: the growth is -27.6% (active).

Regarding `Cn1c2ccccc2c2c3c(c4c5ccccc5n(CCCCCC#N)c4c21)C(=O)N(O)C3=O`, the growth was 42.1%.

As to `CCOC(=O)c1c2c(n3ccc(NC(=O)CCN4CCOCC4)cc13)C(=O)c1ncccc1C2=O`, the growth is 47%.

With `Oc1ccccc1N=Cc1c(O)ccc2ccccc12`, the growth was 119%.

In the case of `O=c1ccc2cc3ccccc3cc2[nH]1`, the growth is 119%.

As for `O=C(Nc1ccc(Oc2ccc(F)cc2)c(Cl)c1)c1cccnc1`, the growth was 97.7%.

For `CCCCCCCCCc1cc(CN2CCCCC2)c(O)c(CN2CCCCC2)c1`, the growth was 81.1%.

With `CC/C(Cc1ccccc1)=C(\c1ccc(OCCN2CCCC2)cc1)c1ccc(OC(C)=O)cc1`, the growth is 88.7%.

For `C=C1CC[C@@H]2[C@](C)(COC(C)=O)[C@H](OC(C)=O)CC[C@@]2(C)[C@@H]1CC(Nc1ccc(S(=O)(=O)Nc2nc(C)cc(C)n2)cc1)C1=CCOC1=O` (stereo partly specified), the growth is 111%.

As to `COc1ccc2c(c1)C(=O)/C(=C/c1cccc(OCC(=O)Nc3nc4c(s3)CCCC4)c1)O2`, the growth was -69.6% (active).

Take `O=C([C@@H](COCc1ccccc1)N1C(=O)[C@@H](N2C(=O)OC[C@@H]2c2ccccc2)[C@H]1/C=C/c1ccccc1)N1CCC(CCN2CCCCC2)CC1`: the growth was 59.8%.

Consider `O=c1[nH]c(-c2ccccn2)nc2sc3c(c12)CCCCC3`, for which the growth is 49.5%.

In the case of `NC1=CC(=O)C(=O)c2ccccc21`, the growth is 114%.

With `CN1CCOCCOCCOc2ccccc2NC(=O)c2nc(cnc2N)-c2ccc(cc2)S1(=O)=O`, the growth is 43.7%.

As to `COc1ccc(S(=O)(=O)NCCCNc2nccc(-c3c(-c4cccc(N)c4)nc4sccn34)n2)cc1`, the growth is 134%.

Take `COc1ccccc1N1CCN(CCn2c(=O)c3c(c4ccccc4n3C)n(C)c2=O)CC1`: the growth is 78.9%.

In the case of `COc1cnc2c(c1)C(=O)c1c-2n(CCCBr)c(=O)c2cc([N+](=O)[O-])ccc12`, the growth is 36.5%.

For `O=C(C[C@@H](C(=O)NCc1cccc(C(F)(F)F)c1)N1C(=O)[C@@H](N2C(=O)OC[C@@H]2c2ccccc2)[C@H]1/C=C/c1ccccc1)NC1CCN(Cc2ccccc2)CC1`, the growth is 61%.

Consider `CCCCCCNC(=O)Oc1ccc(/C(=C(\C)c2ccccc2)c2ccc(OCCN(CC)CC)cc2)cc1`, for which the growth is 76.1%.

`CC#CC#Cc1cccc(=O)o1`: the growth is 73.7%.

Consider `CCCCCCCCCCCCNC(=O)[C@H]1CSC(c2ccc(OC)c(F)c2)N1` (stereo partly specified), for which the growth was -96.3% (active).

Turning to `O=C(CN1CCN(c2cc3c(cc2F)c(=O)c(C(=O)N/N=C/c2ccccc2)cn3C2CC2)CC1)N/N=C\c1ccccc1`, the growth is 89.1%.

As to `CNc1nc(C)c(-c2nc(Nc3cccc(S(N)(=O)=O)c3)ncc2F)s1`, the growth is -2.07% (active).

`CC1=CC(=O)CC(C)(C)[C@@]1(O)/C=C/[C@@H](C)O`: the growth was 108%.

With `CC(=O)Nc1ccc2c(c1)c(NC(C)=O)nn2C(=O)Nc1ccc(Cc2ccccc2)cc1`, the growth is 85%.

Turning to `Cn1c2ccccc2c2c3c(c4c5ccccc5[nH]c4c21)C(=O)N(N)C3=O`, the growth was 82.5%.

Regarding `COc1cc(OC)c(/C=C/C(=O)c2c(OC)cc(OC)cc2OC)c(OC)c1`, the growth was 46.8%.

With `CCCCCCCCCCCCCCCCCCNC(=O)[C@H]1CSC(c2ccc(OC)c(F)c2)N1` (stereo partly specified), the growth was 59.5%.

Take `O=C1c2cc3c(cc2-c2c1c1cc(Cl)c(Cl)cc1c(=O)n2C[C@H](O)CO)OCO3`: the growth was -28% (active).

Consider `COc1cc2nc3cc([N+](=O)[O-])ccc3c(NCCCNCC(C)(C)O)c2cc1OC`, for which the growth was -31.7% (active).

In the case of `CC(C)C1=C[C@@]23CC[C@@H]4[C@](C)(CCC[C@@]4(C)C(=O)OCC#CCN4CCCC4)[C@H]2C[C@@H]1[C@H]1C(=O)OC(=O)[C@H]13`, the growth was 101%.

In the case of `CN(C)c1ccc(/C=C(\C#N)c2nc3ccccc3s2)cc1`, the growth was 121%.

`COc1ccc(Cl)cc1Nc1nc(C(F)(F)F)ccc1C(=O)N/N=C/c1cccnc1`: the growth was 49%.

As to `CC(=O)C1=C(O)C=C2Oc3c(C(=O)/C=C/c4ccccc4)c(O)c(C)c(O)c3[C@]2(C)C1=O`, the growth was 33.6%.

Regarding `Cn1c(=O)c2c(ncn2CC[N+](C)(C)C)n(C)c1=O`, the growth was 91.8%.

Consider `OC(c1cc(-c2ccccc2)nc2ccc(Cl)cc12)C1CCCCN1` (stereo unspecified), for which the growth was 71.3%.

The values are drawn from PubChem BioAssay (NCI).
